Source: PubChem
Compounds with a hit are over-represented: about 3.7% of the library has one in this group of screens.
Ecoli rRNA inh: selective bacterial rRNA inhibition in E. coli | E. coli WT GFP vs humanized-ribosome RFP mutants, fluorescence, 24 h; active compounds read low; DMSO median 0, no signal -100 | GFP signal change (wild-type ribosome), % (concentration not given with the values) | 350,000 compounds, 1.6% hits | AID 720706;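 active = significant combined selectivity score with lowered wild-type GFP, culture density cut under 30%, mutant RFP and density less affected; inactive = any of these conditions unmet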
esBAF inh: inhibitors of esBAF chromatin remodeling in mouse ES cells; reporter increase, % at 12.5 µM; 350,000 compounds, 2% hits; AID 602393; Bmi1-luciferase knock-in reporter, 24 h; 100% = twice the neutral-well signal; in the data active = activation above about 40%; inconclusive = no clear call, values can overlap the other calls;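 note: 0% = median of the plate's neutral control wells and 100% = double that signal; a rise in the Bmi1 reporter signal indicates esBAF inhibition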
Wnt act: Wnt/beta-catenin pathway activation; Wnt/beta-catenin reporter cell assay, activator, plate reader; activation, % at 9.35 µM; 300,000 compounds, 1.2% hits; AID 743398; in the data active = activation above about 30%, passing the limit was not always enough; inconclusive = no clear call, values can overlap the other calls;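 note: 0% = neutral control wells and 100% = positive control wells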
AF4-AF9 inh: blocks AF4 peptide binding to human AF9. AlphaScreen, biotin-AF4 peptide binding to FLAG-AF9. 350,000 compounds, 0.47% hits. P42568. inhibition, % at 10 µM. AID 651704;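 active = every replicate reaching a set inhibition limit, whatever the replicate mean, cut at about 25% in these data; inconclusive = mean inhibition reaches that limit but some replicates miss it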;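 note: 0% = plate neutral control median and 100% = total signal loss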
Target sequence (P42568 whole entry, looked up): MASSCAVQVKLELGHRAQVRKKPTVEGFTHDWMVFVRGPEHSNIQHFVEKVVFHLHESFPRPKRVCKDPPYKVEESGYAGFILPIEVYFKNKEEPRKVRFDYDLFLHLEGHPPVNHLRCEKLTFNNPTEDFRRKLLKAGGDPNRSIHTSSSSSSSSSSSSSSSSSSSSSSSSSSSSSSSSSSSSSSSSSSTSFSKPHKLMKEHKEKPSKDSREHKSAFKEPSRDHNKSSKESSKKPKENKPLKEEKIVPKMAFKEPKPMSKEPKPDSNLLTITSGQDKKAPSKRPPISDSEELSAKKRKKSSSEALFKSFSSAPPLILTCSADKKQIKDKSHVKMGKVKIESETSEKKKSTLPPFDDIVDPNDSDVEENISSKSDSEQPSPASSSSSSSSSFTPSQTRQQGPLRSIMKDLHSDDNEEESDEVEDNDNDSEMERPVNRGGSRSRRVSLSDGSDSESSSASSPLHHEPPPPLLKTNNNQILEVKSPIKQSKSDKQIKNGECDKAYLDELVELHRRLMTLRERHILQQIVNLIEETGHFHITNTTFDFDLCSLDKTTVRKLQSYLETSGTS
MITF act: MITF TRPM1 promoter activation in melanoma cells | SK-MEL-5 TRPM1-promoter luciferase, 24 h; % of positive control, neutral wells = 0 | activation, % at 12.5 µM | AID 588334 | 300,000 compounds, 0.75% hits;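 active = mean activation of at least 80% with every replicate also reaching 80%; inconclusive = mean reaches 80% but some replicate falls short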;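 note: 0% = neutral control wells and 100% = parthenolide positive control wells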
Alpha interfer: AlphaScreen signal interference counter-screen hit; shares compounds with AF4-AF9 inh; signal luminescence; AC50, µM (doses to about 12 µM), without a hit: at the top dose activity change, negative = inhibition; 530 compounds, 45% hits; cut-off not given, nearly all actives have AC50 up to about 14 µM
The depositor's hits bear a star.

C[C@H](CO)N1C[C@H](C)[C@@H](CN(C)C(=O)C2CCOCC2)Oc2ncc(-c3ccncc3)cc2C1=O was read as Ecoli rRNA inh 5.9, esBAF inh -9.3 and AF4-AF9 inh -2.5.
Cc1cc(N=Nc2ccc(Cl)cc2)cc(CN2CCOCC2)c1O was read as esBAF inh 1.3, Wnt act 0.7, AF4-AF9 inh 29.7*, MITF act -0.5 and Alpha interfer -33.7%.
`CCOC(=O)c1c(CN2CCC(C)CC2)oc2ccc(OC)cc12` gave esBAF inh -3.0, Wnt act -2.1 and MITF act 3.5.
`O=C(CNCc1ccco1)Nc1ccc(N2CCCCCC2)cc1` gave Ecoli rRNA inh -26.3, Wnt act 1.2, AF4-AF9 inh 28.7*, MITF act 3.0 and Alpha interfer -36.6%.
For CCNC(=O)C1(C)CCCN(C(=O)c2csc3ccccc23)C1 (stereo not given) the results were Ecoli rRNA inh 1.0, esBAF inh 1.1, Wnt act 1.5 and AF4-AF9 inh 0.2.
`CCOc1ccc(NC(=O)c2cccs2)c([N+](=O)[O-])c1` gave MITF act 43.2.
`CN(C)CCCNC(=O)c1ccc(-c2cc(O)c3ncccc3c2)cc1` gave Ecoli rRNA inh -39.6, esBAF inh -1.7, Wnt act -4.9, AF4-AF9 inh 87.3*, MITF act 2.6 and Alpha interfer 1.77µM*.
`CN(C)CCNc1nc2sc3c(c2c(=O)n1CCc1ccccc1)CCCCC3` gave Wnt act -2.7, AF4-AF9 inh 31.3* and Alpha interfer -7.5%.
Screening COc1cc(/C=C/c2noc(-c3ccccc3O)n2)cc(OC)c1OC returned Wnt act 20.3 and MITF act inconclusive.
Screening CSc1nc(-c2ccco2)nn1S(=O)(=O)c1ccc(C)cc1 returned Ecoli rRNA inh 5.3, esBAF inh 6.2, Wnt act 0.5, AF4-AF9 inh 0.6 and MITF act -7.6.
Screening Nc1nnc(-c2cc3ccccc3oc2=O)s1 returned esBAF inh 26.4 and Wnt act 1.4.
`O=C1NC(C(F)(F)F)(C(F)(F)F)N=C2SC=CN12` gave Ecoli rRNA inh 15.6, esBAF inh -3.5, Wnt act 0.0, AF4-AF9 inh 0.3 and MITF act -3.7.
Screening c1ccc2c(Nc3ccc4c(c3)OCCO4)c3c(nc2c1)CCCC3 returned Ecoli rRNA inh -11.5, Wnt act -5.5, AF4-AF9 inh 23.8, MITF act -4.1 and Alpha interfer -28.8%.
Screening CCNC(=O)CSc1nc2cc([N+](=O)[O-])ccc2n1-c1cccc(C(F)(F)F)c1 returned MITF act -1.6.
For CN(C)c1cccc2c(C=C(C#N)C#N)ccc(N(C)C)c12 the results were Ecoli rRNA inh 3.5, AF4-AF9 inh 50.8*, MITF act -11.4 and Alpha interfer -23.1%.
Screening CCOc1ccc(NC(=S)N(CCN2CCOCC2)Cc2ccc3c(c2)CCCN3CC)cc1 returned Ecoli rRNA inh -1.1, esBAF inh 0.1, Wnt act -2.1, AF4-AF9 inh 39.3*, MITF act 6.8 and Alpha interfer -27.9%.
CCN(CC)c1ccc(N=Cc2ccc([N+](=O)[O-])o2)cc1 was read as Wnt act 0.9, AF4-AF9 inh 45.8*, MITF act -5.0 and Alpha interfer -24.8%.
`Cn1cc(CN2CCC(C(=O)NC(c3ccc(F)cc3)c3ccc4ccccc4n3)CC2)c2ccccc21` (stereo not given) gave Ecoli rRNA inh -43.8, esBAF inh -59.2, Wnt act -1.5, AF4-AF9 inh 25.3* and Alpha interfer -34.2%.
`COC(c1ccccc1)c1nnc(CCC(=O)NC2CCCCC2)o1` (stereo not given) gave Ecoli rRNA inh 17.1, Wnt act 0.0, AF4-AF9 inh -0.4 and MITF act -7.7.
COc1cc(O)c(C(CCN2CCN(c3ccccc3)CC2)c2ccc(N(C)C)cc2)c(OC)c1 (stereo not given) was read as Ecoli rRNA inh -0.2, esBAF inh 0.7, Wnt act -3.2, AF4-AF9 inh 49.8*, MITF act 11.8 and Alpha interfer -22.9%.
Screening CC(=O)Nc1ccc2c(c1)Cc1c-2cc(Br)c(N)c1Br returned Ecoli rRNA inh -0.6, esBAF inh 23.7, Wnt act 8.3, AF4-AF9 inh -2.6 and MITF act 12.9.
COc1ccc(C(=O)Nc2ccc3c(c2)OC[C@H](C)N(C)C[C@@H](C)[C@H](OC)CN(C)C3=O)cc1 was read as Ecoli rRNA inh -4.7, esBAF inh 1.6 and AF4-AF9 inh 0.6.
`CN1CCN(C(c2ccc(Cl)cc2)c2cc(Cl)c3cccnc3c2O)CC1` (stereo not given) gave Ecoli rRNA inh -54.7, esBAF inh -22.8, Wnt act 8.7, AF4-AF9 inh 85.3*, MITF act -42.3 and Alpha interfer 2.17µM*.
For O=C(O)c1cccc(-c2nnn(Cc3ccccc3Cl)n2)c1 the results were esBAF inh -28.2, Wnt act 16.2 and MITF act -54.6.
CCOc1ccc(Nc2ccc([N+](=O)[O-])c3nonc23)cc1 was read as Ecoli rRNA inh -15.9, esBAF inh 29.6, Wnt act 3.9, AF4-AF9 inh 28.8* and Alpha interfer -20.7%.
Screening CCN(CC)S(=O)(=O)c1ccc(C)c(NC(=O)CNc2cccc(S(=O)(=O)N3CCCC3)c2)c1 returned Ecoli rRNA inh -5.3, esBAF inh 2.9, Wnt act -3.5, AF4-AF9 inh 2.6 and MITF act -13.5.
Screening CC[C@H](C)[C@@H]1NC(=O)c2cc([N+](=O)[O-])cc(F)c2NCCCC[C@@H](C(N)=O)NC(=O)[C@H](CCCCN)NC1=O returned Ecoli rRNA inh -3.0, esBAF inh -7.3, Wnt act 1.6, AF4-AF9 inh inconclusive, MITF act 10.8 and Alpha interfer -17.8%.
CS(=O)(=O)N1CCCCN2[C@H](C1)[C@H](c1ccc(C#Cc3ccccn3)cc1)[C@@H]2CO was read as Ecoli rRNA inh 5.7, AF4-AF9 inh 32.5* and Alpha interfer -15.9%.
